Our source for the growth inhibition values is PubChem BioAssay (NCI).

The panel holds about 79,000 compounds, 15% with a hit somewhere; the sample as a whole holds those more often. The source made the active and inactive calls. Cut-off read from the data, not from the text of the source: active = growth inhibition above about 70%; inactive = the rest.

One test in a line: NCI Yeast Anticancer Drug Screen. Data for the sgs1 mgt1 strain (AID 161).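 Note: 0% = growth of cultures given vehicle only.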 To be noted: S. cerevisiae sgs1 mgt1 strain, at 5.0 µM (retest, dose inferred, filed as 0.5), active compounds read high. A digest of the protocol:
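Inhibition of yeast growth, normalised to vehicle-treated controls, is reported for a strain bearing genetic alterations in DNA damage repair.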
As for `COC(OC)(c1ccccc1)C(Br)Br`, the growth inhibition was -24% (inactive).

Regarding `Cc1ccc(S(=O)(=O)OCCc2ccc(Cl)cc2)cc1`, the growth inhibition is -6% (inactive).

Turning to `O=C(CC(=O)c1ccncc1)c1ccccc1`, the growth inhibition was 1% (inactive).

On to `CCN1CCC(O)(/C=C/c2ccccc2)C(C(=O)/C=C/c2ccccc2)C1` (stereo not given), for which the growth inhibition was 13% (inactive).

As to `O=C(O)c1cc(Br)ccc1OCc1ccc(Cl)cc1`, the growth inhibition is -7% (inactive).

For the compound `Cc1ccc(C2COc3cc(O)c(O)cc3C2)cc1` (stereo not given), the growth inhibition was 32% (inactive).

As for `COC(=O)c1c2oc3c(C(=O)OC)cccc3nc-2cc(N)c1=O`, the growth inhibition is 6% (inactive).

Consider `CC(=O)NCCN(C)C`, for which the growth inhibition is 6% (inactive).

For `N=c1scc(-c2ccccc2)n1/N=C/c1cccnc1`, the growth inhibition is 7% (inactive).

In the case of `C(=C/c1ccccc1)/C=N/Nc1ccccc1`, the growth inhibition is -53% (inactive).

With `OC(Cc1ccc(Br)cc1)CN1CCC(c2ccccc2)CC1` (stereo not given), the growth inhibition was 97% (active).

Regarding `O=C1C(Cl)=C(Nc2ccc(S(=O)(=O)O)cc2)C(=O)c2ccccc21`, the growth inhibition was 35% (inactive).

Consider `CC1(CO)CCCC2(C)C3=C(CCCC3)CCC12` (stereo not given), for which the growth inhibition was -60% (inactive).

For `Cc1cc2nc(CC(=O)c3ccc4ccccc4c3)c(=O)[nH]c2cc1C`, the growth inhibition was -5% (inactive).

On to `CN(CCO)CCn1cnc2c1c(=O)n(C)c(=O)n2C`, for which the growth inhibition is 7% (inactive).

Regarding `O=C1c2ccccc2CC(Br)c2ccccc21` (stereo not given), the growth inhibition was 3% (inactive).

Consider `Cc1cccc2c(CBr)cc(=O)[nH]c12`, for which the growth inhibition was 13% (inactive).

With `CC(=O)CC1CCC(=O)/C=C/C(=O)OC(CC(C)=O)CCC(=O)/C=C/C(=O)O1` (stereo not given), the growth inhibition was 11% (inactive).

For `CCN(CC)CC(O)c1c(-c2ccccc2)c(-c2ccccc2)c2n1CCC2` (stereo not given), the growth inhibition is -2% (inactive).

In the case of `CC1(C)CC[C@]2(C(=O)O)[C@H](O)C[C@]3(C)C(=CC[C@@H]4[C@@]5(C)CC[C@H](OC6OCC(O)C(O)C6OC6OCC(O)C(O)C6OC6OCC(O)C(O)C6O)C(C)(C)[C@@H]5CC[C@]43C)[C@@H]2C1` (stereo not given in full), the growth inhibition was 8% (inactive).

On to `Cc1ccc(NC(=O)/C(CC(=O)c2sc(Nc3ccc(Cl)c(Cl)c3)nc2C)=N\Nc2ccc([N+](=O)[O-])cc2[N+](=O)[O-])c(C)c1`, for which the growth inhibition is 5% (inactive).

With `CC(=O)N=C1N(/C=C2\C(=O)Oc3ccccc3C2=O)C(=O)/C(=C/c2ccc(Cl)cc2Cl)N1C`, the growth inhibition was 7% (inactive).

As for `COC1OC2COC(c3ccccc3)OC2C(NC(=S)SCc2ccccc2)C1O` (stereo not given), the growth inhibition was -1% (inactive).

In the case of `O=C(CCN1CCCCC1)N1CCc2c([nH]c3ccccc23)C1c1cccnc1` (stereo not given), the growth inhibition is 0% (inactive).

Take `Cc1ccc(Sc2ccc(C)cc2[N+](=O)[O-])c([N+](=O)[O-])c1`: the growth inhibition is 69% (inactive).

`O=c1c2cc3ccccc3cc2c(=O)n2n1CC=CC2`: the growth inhibition is 9% (inactive).

Take `ClC(Cl)=C1C(=C(Cl)Cl)C(Cl)(Cl)C1(Cl)Cl`: the growth inhibition was 70% (active).

With `Cc1c(C(=O)N(CCO)CCO)[n+](=O)c2ccccc2n1[O-]`, the growth inhibition is 38% (inactive).

Turning to `CN(C)c1cc(N(C)C)c2cc(-c3ccccc3)sc2n1`, the growth inhibition was 5% (inactive).

In the case of `O=C(Nc1ccccc1O)/C(Cl)=C/Cl`, the growth inhibition was -57% (inactive).

As for `Cc1ccccc1SCc1nc2ccccc2c(C)[n+]1[O-]`, the growth inhibition was 9% (inactive).

In the case of `Oc1ccc2c(ccc3ccccc32)c1`, the growth inhibition is 0% (inactive).

For the compound `O=C1c2ccccc2C(=O)N1C(=NCc1ccccc1)c1ccccc1`, the growth inhibition is 4% (inactive).

In the case of `Cc1cc(Cl)cc2c1OCN(C)C2`, the growth inhibition is 1% (inactive).

With `CC(C)C(=O)/C=C/c1ccc(Cl)cc1Cl`, the growth inhibition was -16% (inactive).

For the compound `CC(C)C(=O)c1ccc([N+](=O)[O-])o1`, the growth inhibition is 8% (inactive).

Turning to `CSc1c(S(C)=O)c2ccccc2n1C` (stereo not given), the growth inhibition was 12% (inactive).

With `O=C(CCCCN1CCN2c3ccccc3CCC2C1)c1ccccc1` (stereo not given), the growth inhibition was 15% (inactive).

As to `COC(=O)c1ccc(C)cc1CC1Cc2cc(C)ccc2C1=O` (stereo not given), the growth inhibition is -31% (inactive).

As to `Cc1cc(Nc2ccc(N=Nc3ccc(O)c4ncccc34)cc2)nc(C)n1`, the growth inhibition was -2% (inactive).

The test is the same for the next values; noted with them: S. cerevisiae sgs1 mgt1 strain, at 50.0 µM (retest, dose inferred, filed as 5.0), active compounds read high.
Regarding `COC(OC)(c1ccccc1)C(Br)Br`, the growth inhibition is 45% (inactive).

Consider `Cc1ccc(S(=O)(=O)OCCc2ccc(Cl)cc2)cc1`, for which the growth inhibition was 41% (inactive).

Turning to `O=C(CC(=O)c1ccncc1)c1ccccc1`, the growth inhibition is 93% (active).

Consider `CCN1CCC(O)(/C=C/c2ccccc2)C(C(=O)/C=C/c2ccccc2)C1` (stereo not given), for which the growth inhibition is 82% (active).

In the case of `O=C(O)c1cc(Br)ccc1OCc1ccc(Cl)cc1`, the growth inhibition is 5% (inactive).

Regarding `Cc1ccc(C2COc3cc(O)c(O)cc3C2)cc1` (stereo not given), the growth inhibition is 99% (active).

Take `COC(=O)c1c2oc3c(C(=O)OC)cccc3nc-2cc(N)c1=O`: the growth inhibition was 22% (inactive).

`CC(=O)NCCN(C)C`: the growth inhibition is -1% (inactive).

`N=c1scc(-c2ccccc2)n1/N=C/c1cccnc1`: the growth inhibition was 98% (active).

For `C(=C/c1ccccc1)/C=N/Nc1ccccc1`, the growth inhibition was -52% (inactive).

`OC(Cc1ccc(Br)cc1)CN1CCC(c2ccccc2)CC1` (stereo not given): the growth inhibition was 97% (active).

`O=C1C(Cl)=C(Nc2ccc(S(=O)(=O)O)cc2)C(=O)c2ccccc21`: the growth inhibition is 100% (active).

In the case of `CC1(CO)CCCC2(C)C3=C(CCCC3)CCC12` (stereo not given), the growth inhibition is 96% (active).

Turning to `Cc1cc2nc(CC(=O)c3ccc4ccccc4c3)c(=O)[nH]c2cc1C`, the growth inhibition was -21% (inactive).

With `CN(CCO)CCn1cnc2c1c(=O)n(C)c(=O)n2C`, the growth inhibition is -2% (inactive).

As for `O=C1c2ccccc2CC(Br)c2ccccc21` (stereo not given), the growth inhibition is 94% (active).

Consider `Cc1cccc2c(CBr)cc(=O)[nH]c12`, for which the growth inhibition was 92% (active).

As to `CC(=O)CC1CCC(=O)/C=C/C(=O)OC(CC(C)=O)CCC(=O)/C=C/C(=O)O1` (stereo not given), the growth inhibition is 42% (inactive).

Turning to `CCN(CC)CC(O)c1c(-c2ccccc2)c(-c2ccccc2)c2n1CCC2` (stereo not given), the growth inhibition is 83% (active).

For `CC1(C)CC[C@]2(C(=O)O)[C@H](O)C[C@]3(C)C(=CC[C@@H]4[C@@]5(C)CC[C@H](OC6OCC(O)C(O)C6OC6OCC(O)C(O)C6OC6OCC(O)C(O)C6O)C(C)(C)[C@@H]5CC[C@]43C)[C@@H]2C1` (stereo not given in full), the growth inhibition was 33% (inactive).

As for `Cc1ccc(NC(=O)/C(CC(=O)c2sc(Nc3ccc(Cl)c(Cl)c3)nc2C)=N\Nc2ccc([N+](=O)[O-])cc2[N+](=O)[O-])c(C)c1`, the growth inhibition is 93% (active).

Take `CC(=O)N=C1N(/C=C2\C(=O)Oc3ccccc3C2=O)C(=O)/C(=C/c2ccc(Cl)cc2Cl)N1C`: the growth inhibition was 90% (active).

Consider `COC1OC2COC(c3ccccc3)OC2C(NC(=S)SCc2ccccc2)C1O` (stereo not given), for which the growth inhibition is 98% (active).

As to `O=C(CCN1CCCCC1)N1CCc2c([nH]c3ccccc23)C1c1cccnc1` (stereo not given), the growth inhibition is -8% (inactive).

Turning to `Cc1ccc(Sc2ccc(C)cc2[N+](=O)[O-])c([N+](=O)[O-])c1`, the growth inhibition was 68% (inactive).

In the case of `O=c1c2cc3ccccc3cc2c(=O)n2n1CC=CC2`, the growth inhibition is 18% (inactive).

As to `ClC(Cl)=C1C(=C(Cl)Cl)C(Cl)(Cl)C1(Cl)Cl`, the growth inhibition was 99% (active).

On to `Cc1c(C(=O)N(CCO)CCO)[n+](=O)c2ccccc2n1[O-]`, for which the growth inhibition was 18% (inactive).

As to `CN(C)c1cc(N(C)C)c2cc(-c3ccccc3)sc2n1`, the growth inhibition was 95% (active).

Turning to `O=C(Nc1ccccc1O)/C(Cl)=C/Cl`, the growth inhibition is 96% (active).

As to `Cc1ccccc1SCc1nc2ccccc2c(C)[n+]1[O-]`, the growth inhibition was 68% (inactive).

On to `Oc1ccc2c(ccc3ccccc32)c1`, for which the growth inhibition is 91% (active).

Regarding `O=C1c2ccccc2C(=O)N1C(=NCc1ccccc1)c1ccccc1`, the growth inhibition is 42% (inactive).

`Cc1cc(Cl)cc2c1OCN(C)C2`: the growth inhibition is 97% (active).

In the case of `CC(C)C(=O)/C=C/c1ccc(Cl)cc1Cl`, the growth inhibition is 31% (inactive).

For the compound `CC(C)C(=O)c1ccc([N+](=O)[O-])o1`, the growth inhibition is 96% (active).

As for `CSc1c(S(C)=O)c2ccccc2n1C` (stereo not given), the growth inhibition was 11% (inactive).

Consider `O=C(CCCCN1CCN2c3ccccc3CCC2C1)c1ccccc1` (stereo not given), for which the growth inhibition is 80% (active).

Take `COC(=O)c1ccc(C)cc1CC1Cc2cc(C)ccc2C1=O` (stereo not given): the growth inhibition is 68% (inactive).

As to `Cc1cc(Nc2ccc(N=Nc3ccc(O)c4ncccc34)cc2)nc(C)n1`, the growth inhibition is 35% (inactive).
